# From PubChem BioAssay
# An excerpt weighted towards active compounds, which were near 9.2% of everything screened.
# NPC1 promoter act: activators of NPC1 promoter | Huh7 NPC1 promoter luciferase reporter, 24 h | Potency, µM (titrated, usually from 9.22 µM), for inactives: top-dose activation, hits mostly activators | 2.4% of 320,000 active | AID 485313; further: % of control where 0% means no effect; nearly all actives have a fitted effect of over 60% in size
#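 Luminescence from an NPC1 promoter-driven luciferase reporter in stably transfected Huh7 cells was measured after 24 h compound treatment at 37 °C, followed by 10 min ambient incubation with luciferase detection reagent.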
# FLuc modulator: counter-screen for miR-21 project: firefly luciferase inhibitors or activators. purified FLuc, Km substrates, luminescence inhibition. P08659. 6.9% of 360,000 active. Potency, µM (doses to about 57.5 µM), for the others: at the top dose activity change, negative = inhibition, actives largely listed as inhibitors;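 further: plate controls were vehicle for no effect and reference inhibitor for full effect; nearly all actives have a fitted effect of over 55% in size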
# Target sequence (P08659 whole entry, looked up): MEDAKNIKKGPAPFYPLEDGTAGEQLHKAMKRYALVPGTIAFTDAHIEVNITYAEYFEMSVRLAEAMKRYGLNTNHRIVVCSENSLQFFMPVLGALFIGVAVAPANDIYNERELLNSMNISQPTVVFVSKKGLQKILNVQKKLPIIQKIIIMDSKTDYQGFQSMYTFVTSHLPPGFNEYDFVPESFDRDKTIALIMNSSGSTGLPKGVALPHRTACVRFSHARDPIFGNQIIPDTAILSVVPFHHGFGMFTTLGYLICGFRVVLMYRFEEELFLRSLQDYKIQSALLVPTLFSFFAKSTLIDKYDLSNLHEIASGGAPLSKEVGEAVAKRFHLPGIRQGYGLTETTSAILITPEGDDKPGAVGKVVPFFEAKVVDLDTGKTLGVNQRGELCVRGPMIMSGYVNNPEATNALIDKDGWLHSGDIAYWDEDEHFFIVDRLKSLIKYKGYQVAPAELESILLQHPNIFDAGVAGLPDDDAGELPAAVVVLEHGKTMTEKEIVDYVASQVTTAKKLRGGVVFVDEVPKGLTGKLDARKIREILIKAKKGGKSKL
#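 Purified P. pyralis luciferase (10nM final) with 10uM D-luciferin and 10uM ATP (Km levels) in 50mM Tris acetate pH 7.5, 10mM Mg acetate, 0.01% Tween-20, 0.05% BSA; qHTS 6-point titration, ~60 µM downward; luminescence read.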
# ELG1 genotoxic: inducers of genotoxicity in HEK293T ELG1-luciferase cells; Potency, µM (doses to about 46 µM), without a hit: at the top dose activity change, positive = activation, most hits filed as activators; AID 504466; 1.3% of 330,000 active; HEK293T ELG1-luciferase reporter, luminescence, 16 h; further: % of control where 0% means no effect; nearly all actives have a fitted effect of over 60% in size
#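 HEK293T cells expressing luciferase-tagged ELG1 were exposed to compound or DMSO vehicle for 16 hr at 37 °C and 5% CO2. Luciferase activity was then measured with ONE-Glo after 30 min at room temperature.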
# ELG1 repair inh: inhibitors of ELG1-dependent DNA repair in HEK293T cells. HEK293T ELG1-luciferase reporter, luminescence, 16 h; DNA damage induced by 5-fluorouridine. Potency, µM (doses to about 46.1 µM), for the others: at the top dose activity change, negative = inhibition, most hits filed as inhibitors. 2.3% of 330,000 active. AID 504467; further: on the % scale 0 is the no-effect control and ±100 the full control effect; nearly all actives have a fitted effect of over 55% in size
#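 Step one: seed 2,000 cells per well. Step two: pin-transfer compound or DMSO alongside 5-fluorouridine. Step three: incubate 16 hr, 37 °C, 5% CO2. Step four: add ONE-Glo, wait 30 min, read luminescence.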
# SMN2 splice enh: enhancers of SMN2 splice variant expression; HEK293 SMN2-luciferase splicing reporter, luminescence, 30-36 h; Potency, µM (doses to about 46.1 µM), without a hit: top-dose activity change, positive = activation, most hits filed as activators; 2.8% of 210,000 active; AID 1458; further: % of control where 0% means no effect; nearly all actives have a fitted effect of over 55% in size
#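 HEK293 cells carry an SMN2 […]–luciferase reporter in which exon 7 inclusion puts luciferase in frame. Cells were plated 10-12 h before compound addition, then incubated 30-36 h at 37C. ONE-Glo luminescence was read; sodium butyrate at 4.5 mM final served as control.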
# Rab9 prom act: Rab9 promoter activation; Potency, µM (top dose mostly 9.22 µM), without a hit: at the highest dose activation, negative = inhibition, most hits filed as activators; AID 485297; 2.8% of 320,000 active; Huh7 Rab9 promoter-luciferase reporter, luminescence, 24 h; further: % of control where 0% means no effect; nearly all actives have a fitted effect of over 60% in size
#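 Measured in stably transfected Huh7 cells bearing a Rab9 promoter–luciferase construct: 24 h compound treatment at 37 °C, followed by luminescence detection.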
# * = called active by the depositor; ? = inconclusive; . = no result given; ! = not confirmed by another sample; [ ] = another dose, or the depositor's remark. The call rests on the fitted dose curve; in most records, active means well fitted curve in the direction sought with a large enough effect; inconclusive means small, poorly fitted or top-dose-only effect, or another doubt; inactive means no such curve, though single readings can be large; an effect the other way counts as inactive or inconclusive. Potency means the concentration at half of the fitted maximal effect.
SMILES,NPC1 promoter act,FLuc modulator,ELG1 genotoxic,ELG1 repair inh,SMN2 splice enh,Rab9 prom act
Cc1ccc(OCC(=O)N2CCN(Cc3ccc([N+](=O)[O-])cc3)CC2)cc1,-4.9%,-3.5%,-3.1%,20.6µM*,.,-14.1%
NC[C@@H](O)CSP(=O)(O)O,.,.,.,.,-14.5%[9.22 µM],.
COC(=O)c1c(C)n(Cc2ccccc2)c2ccc(O)cc12,-5.9%,?,-6.6%,-14.2%,.,-3.3%
O=S(=O)(NCCO)c1cc[c]([Sb])cc1,.,.,.,.,-4.5%[9.22 µM],.
Cc1ccc(NC(=O)C2CCN(C(=O)c3cnn(-c4ccccc4)c3-n3cccc3)CC2)cc1Cl,.,?,.,.,-30.5%,.
CCCCOCCCn1c(N)c(C(=O)OCCOC)c2nc3ccccc3nc21,-1.5%,2.3%,-10.4%,?,10.5%,-3.5%
CCN(C[C@H]1N[C@@](CC)(C(=O)OC)[C@H]2C(=O)N(Cc3ccccc3)C(=O)[C@@H]12)S(=O)(=O)c1ccc(OC)cc1,.,.,-4.2%,?,.,.
CCC(=O)c1ccc(OC(=O)N(C)c2ccccc2)cc1,2.82µM*,?,14.6µM*,?,11.2µM*,2.24µM*
O=P(c1ccccc1)(c1ccccc1)N1CC2(CC2)CC(O)(c2ccccc2)C1 (stereo unspecified),.,.,.,.,-18.2%,.
Clc1ccc(C(c2ccccc2Cl)C(Cl)(Cl)Cl)cc1 (stereo unspecified),.,.,.,.,-1.1%,.
CC(C)C#N,.,.,.,.,-15.9%,.
C[C@@](Br)(C(=O)O)[C@H](Br)C(=O)O,.,.,.,.,-12.1%[9.22 µM],.
Cc1ccc(/C=C2/Sc3ccc(C(=O)N4CCC5(CC4)OCCO5)cc3NC2=O)cc1,-2.7%,15.1µM*,-5.6%,0.2%,.,-1.7%
Cc1ccc2nc(NC(=O)c3cccn(Cc4ccccc4F)c3=O)sc2c1,.,6.0%,.,.,.,.
N#CCCCC[N+]12CN3CN(CN(C3)C1)C2,.,.,.,.,-9.6%[9.22 µM],.
COc1ccc(-n2c(O)c(/C(C)=N/Nc3ccccc3)c(=O)[nH]c2=O)cc1,-3.1%,1.9%,5.0%,7.3µM*,.,-1.9%
C[C@]1(O)CC[C@H]2[C@@H]3[C@@H](O)CC4=CC(=O)CC[C@@]4(C)[C@H]3CC[C@]21C,.,.,.,.,-11.7%[9.22 µM],.
O=C(O)c1cccc(N=Nc2c(O)[nH]c(=O)[nH]c2=O)c1,-3.8%,15.1µM*,-1.8%,-2.1%,.,26.7%
Nc1ccc(Cl)c(Cl)c1,.,.,.,.,4.4%,.
COc1ccccc1/C=C1\C(=O)NC(=S)N(c2ccccc2)C1=O,-1.1%,-7.6%,-0.2%,-2.0%,.,0.1%
CC(=O)OC(C)(C)/C=C/C(=O)[C@](C)(O)[C@H]1[C@H](O)C[C@@]2(C)[C@@H]3CC=C4[C@H](C[C@H](O)C(=O)C4(C)C)[C@]3(C)C(=O)C[C@]12C,-33.5%,10.4%,-10.6%,5.17µM*,-87.4%,-42.0%
COC(=O)c1cn(CCOc2ccccc2)c2ccccc12,22.0%,?,20.6µM*,?,23.3%,2.1%
CCNCC,.,.,.,.,1.1%,.
O=C(O)[C@@H]1[C@H](C(=O)O)[C@]2(Cl)C(Cl)=C(Cl)[C@@]1(Cl)C2(Cl)Cl,.,.,.,.,-63.8%[9.22 µM],.
CC(C)Oc1ccc(CNC(=O)Oc2ccccc2)cc1,3.55µM*,6.75µM*,5.2%,-2.3%,.,3.16µM*
SMILES,NPC1 promoter act,FLuc modulator,ELG1 genotoxic,ELG1 repair inh,SMN2 splice enh,Rab9 prom act
C[N+](C)(C)CC#CCOC(=O)Nc1cccc(Cl)c1,11.1%[46.1 µM],.,.,.,22.9%,-6.3%[46.1 µM]
Oc1cc(Cl)ccc1Cl,.,.,.,.,-1.7%,.
O=c1[nH]c(O)c(N=Nc2ccc([N+](=O)[O-])cc2)c(=O)[nH]1,4.1%,?,4.4%,?,-2.1%,23.6%
COc1cc(/C=C(/C)[N+](=O)[O-])ccc1OCc1ccccc1Cl,-8.1%,13.5µM*,-15.8%,?,-103.3%,-51.6%
COc1cc(/C=C2/C(=O)NC(=O)N(c3ccccc3)C2=O)ccc1O,-2.2%,?,0.7%,-8.7%,-10.9%,-1.8%
O=C(O)CN1CCN(CC(=O)O)CC(=O)[O][Hg][O]C(=O)C1,.,.,.,.,4.7%[9.22 µM],.
CC(=O)C1=NOC(CNc2ncc(C(F)(F)F)cc2Cl)C1 (stereo unspecified),18.4%,26.9µM*,?,?,18.4%,?
CCN(CC)c1ccc(/C=C/[N+](=O)[O-])cc1,-5.9%,19µM*,?,?,14.0%,-2.8%
CCCCn1c(O)c(C(C)=NCc2cc(OC)cc(OC)c2)c(=O)[nH]c1=O,-0.2%,-1.2%,-13.7%,23.1µM*,-10.2%,2.3%
Cn1cnc2cc(NC(=O)c3ccc(Cl)cc3)ccc21,2.82µM*,12µM*,?,?,11.2µM*,2.82µM*
CCC(=O)Nc1ccc(C(=O)OCc2ccccc2Cl)cc1,?,19µM*,14.9%,?,-14.4%,?
CSc1cccc(CNC(=O)C2CCC(=O)N(Cc3cccc(C(F)(F)F)c3)C2)c1 (stereo unspecified),?,16.9µM*,?,?,.,?
c1ccc(OCCSc2nc3ccccc3[nH]2)cc1,?,16.9µM*,12.6%,?,?,28.6%
Cc1c(OCC(F)(F)F)ccnc1CS(=O)c1nc2ccccc2[nH]1 (stereo unspecified),2.82µM*,13.5µM*!,13.3%,?,-9.8%,3.98µM*
Cc1ccc(-c2cc(C(F)F)n3ncc(C(=O)N4CCC5(CC4)OCCO5)c3n2)cc1,-4.7%,2.0%,0.4%,18.4µM*,1.3%,-1.1%
C=C(C=O)CC1CC(O)[C@]2(C)OC3CC4OC5C[C@]6(C)O[C@]7(C)CCC8OC9C[C@]%10(C)OC%11C(C)=CC(=O)OC%11CC%10OC9C[C@@H](C)C8OC7CC6O[C@]5(C)CC5OC5C4OC3CC2O1 (stereo partly specified),-38.7%,-0.2%,-16.9%,4.11µM*,.,-41.6%
NC(N)=N/N=C/c1cn(-c2ccccc2)nc1-c1cccs1,-0.1%,4.26µM*,1.2%,0.0%,-13.5%,-3.1%
CC/C=C\C/C=C\C/C=C\C/C=C\C/C=C\CCCC(N)=O,.,.,.,.,-1.1%,.
O=C1NC(=O)N(CCNc2ncc(C(F)(F)F)cc2Cl)C(=O)C1/C=N/OCc1c(F)cccc1Cl (stereo unspecified),-4.2%,-4.7%,0.5%,-29.3%,-44.3%,-0.9%
Nc1c(C(=O)Nc2ccc(Cl)cc2)sc2nc3c(cc12)N1CCC3CC1,.,-14.8%,.,.,-4.6%,.
